Results reported in PubChem BioAssay AID1159580 (chemical genetic matrix, 2015).
Among all 5,500 compounds or so, about 2,000 (36%) were called active. About 18% were inconclusive and are not listed. Cut-off read from the data, not from the text of the source: active = normalized growth mostly below about 0.91 (no sharp cut-off); inconclusive = no clear call, values can overlap the other calls; inactive = mostly above about 0.92. The list shows a part of the results.

Experiment: chemical genetic growth profiling, strain panel (AID 1159580);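 note: tested at 20 µM; growth read once vehicle control cultures reached saturation at 30 °C; 1 = growth at the plate median or of vehicle wells; lower values mean less growth of the strain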
Details: S. cerevisiae deletion strains, growth OD

Measured: normalized growth

N#C/C(=N/Nc1ccc(F)cc1)C(=O)c1ccccc1
inactive: locus YDL132W, strain cdc53, active compounds read low 0.906 | locus YDL214C, strain PRR2, active compounds read low 0.913 | locus YDR477W, strain SNF1, active compounds read low 0.756 | locus YER123W, strain YCK3, active compounds read low 0.794 | locus YER133W, strain GLC7, active compounds read low 0.885 | locus YFR019W, strain FAB1, active compounds read low 0.913 | locus YGR040W, strain KSS1, active compounds read low 0.693 | locus YGR052W, strain FMP48, active compounds read low 0.98 | locus YGR092W, strain DBF2, active compounds read low 0.769 | locus YHR079C, strain IRE1, active compounds read low 0.826 | locus YHR082C, strain KSP1, active compounds read low 0.762 | locus YHR205W, strain SCH9, active compounds read low 0.799 | locus YJL095W, strain BCK1, active compounds read low 0.731 | locus YJL128C, strain PBS2, active compounds read low 0.942 | locus YJL157C, strain FAR1, active compounds read low 0.907 | locus YJR066W, strain TOR1 (second series), active compounds read low 0.836 | locus YJR066W, strain TOR1, active compounds read low 0.654 | locus YKL048C, strain ELM1, active compounds read low 0.895 | locus YKL067W, strain YNK1, active compounds read low 0.872 | locus YKL101W, strain HSL1, active compounds read low 0.839 | locus YKL203C, strain TOR2, active compounds read low 0.883 | locus YLR133W, strain CKI1, active compounds read low 0.815 | locus YLR403W, strain SFP1, active compounds read low 0.721 | locus YML070W, strain DAK1, active compounds read low 0.854 | locus YMR205C, strain PFK2 (second series), active compounds read low 0.821 | locus YNL020C, strain ARK1, active compounds read low 0.819 | locus YNL183C, strain NPR1, active compounds read low 0.657 | locus YNL307C, strain MCK1 (second series), active compounds read low 0.795 | locus YOL136C, strain PFK27, active compounds read low 0.885 | locus YOR061W, strain CKA2, active compounds read low 0.849 | locus YOR119C, strain RIO1, active compounds read low 0.783 | locus YOR231W, strain MKK1, active compounds read low 0.736 | locus YPL031C, strain PHO85, active compounds read low 0.701 | locus YPL153C, strain RAD53, active compounds read low 0.757
active: locus YAR019C, strain CDC15, active compounds read low 0.853 | locus YBL105C, strain PKC1, active compounds read low 0.855 | locus YBR135W, strain CKS1, active compounds read low 0.842 | locus YBR136W, strain MEC1, active compounds read low 0.844 | locus YBR160W, strain CDC28, active compounds read low 0.862 | locus YDL017W, strain CDC7, active compounds read low 0.858 | locus YDL028C, strain MPS1, active compounds read low 0.859 | locus YDL101C, strain DUN1, active compounds read low 0.903 | locus YDL108W, strain KIN28, active compounds read low 0.859 | locus YDR052C, strain DBF4, active compounds read low 0.84 | locus YDR054C, strain cdc34, active compounds read low 0.853 | locus YDR226W, strain ADK1, active compounds read low 0.832 | locus YFL009W, strain cdc4, active compounds read low 0.842 | locus YFL029C, strain CAK1, active compounds read low 0.841 | locus YFR003C, strain YPI1, active compounds read low 0.854 | locus YFR028C, strain CDC14, active compounds read low 0.855 | locus YHR030C, strain SLT2, active compounds read low 0.704 | locus YIL147C, strain SLN1, active compounds read low 0.842 | locus YJR016C, strain ILV3, active compounds read low 0.84 | locus YKL193C, strain SDS22, active compounds read low 0.873 | locus YLR113W, strain HOG1, active compounds read low 0.804 | locus YMR001C, strain CDC5, active compounds read low 0.841 | locus YMR277W, strain FCP1, active compounds read low 0.85 | locus YNL006W, strain LST8, active compounds read low 0.853 | locus YNL161W, strain CBK1, active compounds read low 0.863 | locus YNL207W, strain RIO2, active compounds read low 0.83 | locus YNL222W, strain SSU72, active compounds read low 0.87 | locus YOL078W, strain AVO1, active compounds read low 0.852 | locus YOR329C, strain SCD5, active compounds read low 0.868 | locus YPL204W, strain HRR25, active compounds read low 0.653 | locus YPL209C, strain IPL1, active compounds read low 0.876 | locus YPL256C, strain CLN2, active compounds read low 0.747 | locus YPR025C, strain CCL1, active compounds read low 0.863 | locus YPR106W, strain ISR1, active compounds read low 0.886 | locus YPR111W, strain DBF20, active compounds read low 0.862 | strain NNK1, active compounds read low 0.883 | strain TSCII, active compounds read low 0.844
